# From article PMC4336329 (PLoS ONE, 2015)
# The whole screen tested about 310,000 compounds, of which about 14,000 (4.5%) showed an effect of 50% or more. Effects have a minus sign here. Shown is part of a subset that was picked to be rich in strong results.
# Molecular target: human ether-à-go-go-related gene (hERG) potassium channel (human, UniProt Q12809)
# Test: primary screen, population patch clamp on CHO cells stably expressing hERG; higher = less effect of the substance
# 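Further: peak tail current of the secondary pulse compared with the same well before compound.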
# human ether-à-go-go-related gene (hERG) potassium channel, sequence (Q12809 whole entry, looked up): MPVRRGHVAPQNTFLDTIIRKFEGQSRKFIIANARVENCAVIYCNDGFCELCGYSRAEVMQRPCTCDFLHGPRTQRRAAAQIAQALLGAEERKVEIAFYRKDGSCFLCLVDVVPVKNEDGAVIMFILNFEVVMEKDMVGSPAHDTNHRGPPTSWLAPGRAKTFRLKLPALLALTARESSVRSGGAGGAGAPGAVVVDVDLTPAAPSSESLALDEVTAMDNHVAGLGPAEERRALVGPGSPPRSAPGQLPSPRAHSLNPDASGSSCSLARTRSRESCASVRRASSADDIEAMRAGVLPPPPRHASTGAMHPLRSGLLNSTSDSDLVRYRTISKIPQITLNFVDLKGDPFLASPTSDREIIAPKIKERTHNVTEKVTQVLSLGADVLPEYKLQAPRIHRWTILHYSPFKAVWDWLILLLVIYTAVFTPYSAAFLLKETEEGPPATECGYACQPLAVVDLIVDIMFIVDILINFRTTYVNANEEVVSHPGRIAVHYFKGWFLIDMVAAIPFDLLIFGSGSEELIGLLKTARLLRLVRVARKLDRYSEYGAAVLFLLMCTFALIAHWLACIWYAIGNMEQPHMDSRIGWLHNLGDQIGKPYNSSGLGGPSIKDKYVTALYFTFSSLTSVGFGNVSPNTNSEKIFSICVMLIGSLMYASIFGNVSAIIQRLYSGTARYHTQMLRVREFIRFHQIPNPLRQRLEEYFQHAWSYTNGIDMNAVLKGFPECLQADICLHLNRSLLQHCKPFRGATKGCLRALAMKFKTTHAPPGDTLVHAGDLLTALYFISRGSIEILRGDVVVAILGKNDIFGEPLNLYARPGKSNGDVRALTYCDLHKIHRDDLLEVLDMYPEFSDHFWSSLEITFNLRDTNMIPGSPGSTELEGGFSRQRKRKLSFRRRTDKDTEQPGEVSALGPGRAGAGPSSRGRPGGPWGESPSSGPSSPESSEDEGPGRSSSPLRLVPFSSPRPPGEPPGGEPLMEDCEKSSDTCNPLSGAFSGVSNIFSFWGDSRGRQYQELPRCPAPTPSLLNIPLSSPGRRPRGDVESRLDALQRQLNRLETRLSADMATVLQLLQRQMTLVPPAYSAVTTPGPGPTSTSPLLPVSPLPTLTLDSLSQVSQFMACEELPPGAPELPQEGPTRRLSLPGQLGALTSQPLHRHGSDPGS
row,Compound,"hERG current change (%, negative = inhibition) at 10uM"
1,CCn1c(SCC(=O)NC(=O)NC(C)(C)C)nc2ccccc21,4.41%
2,CC12CCC(C(=O)O)(c3nc4cc([N+](=O)[O-])ccc4nc31)C2(C)C (centres unmarked),-1.75%
3,O=C(NCC1CCCO1)c1ccc(NC(=O)c2cccc(Br)c2)cc1 (centres unmarked),16.4%
4,Cc1ccc2[nH]c3c(=O)n(CC(=O)NCCCN(C)Cc4ccccc4)ncc3c2c1,-31.6%
5,CCOC(=O)C1(CCCc2ccccc2)CCN(Cc2ccn[nH]2)CC1,-73%
6,Cc1oc(-c2ccccc2Cl)nc1CN1CCCCC1CO (centres unmarked),-20.5%
7,O=C(NC1CCCCC1)N1CCC(c2nc3ccc(Cl)cc3[nH]2)CC1,-34.3%
8,CC1CCC(NCCNC(=O)c2ccco2)CC1 (centres unmarked),11.8%
9,COc1cccc(CN(CC(=O)NCC2CCCO2)C(=O)CCC(=O)Nc2cc(C)on2)c1 (centres unmarked),-0.822%
10,CN(c1ccccc1C(=O)Nc1cccc([N+](=O)[O-])c1)S(=O)(=O)c1ccccc1,-63.2%
11,Cc1ccccc1-n1nnnc1SC(C)C(=O)Nc1ccc(N2CCN(C)CC2)cc1 (centres unmarked),-25.4%
12,CCOc1ccc(/C=N/NC(=O)c2ccccc2C)cc1CN1CC2CC(C1)c1cccc(=O)n1C2 (centres unmarked),-26.8%
13,COc1ccc(C(=O)NC2CCc3ccccc32)cc1OC1CCN(C(C)=O)CC1 (centres unmarked),-0.012%
14,CN(C)C(=O)COC(=O)c1ccccc1OCC(=O)Nc1ccc(SC(F)F)cc1,-51.8%
15,COc1ccc(CN2CCNC(=O)C2CC(=O)NCCN2CCCCC2=O)c(F)c1 (centres unmarked),19.1%
16,COc1ccc(N2CCN(C(=O)c3oc4ccccc4c3NC(=O)CCc3cc(OC)no3)CC2)cc1,-10.4%
17,CCOc1ccc(CNc2ncc(-c3ccccc3)n2C)cc1,-38.9%
18,Cc1ccc(-n2nnnc2SCC(=O)NCC2(N3CCCCC3)CCCCC2)c(C)c1,-284%
19,COc1cccc(CN(C)C(=O)c2cccc(OCc3ccccc3)c2)c1,13.1%
20,O=C(C1CCN(S(=O)(=O)c2cccc3cccnc23)CC1)N1CCN(C2CCCCC2)CC1,-0.647%
21,CC(=O)c1ccc(N2CCN(C(=O)/C=C/c3ccc(S(=O)(=O)N4CCOCC4)cc3)CC2)cc1,-30.3%
22,N#C/C(=C\c1ccc(N2CCCC2)c([N+](=O)[O-])c1)c1nc2ccccc2[nH]1,-35.5%
23,CC(=O)N[C@@H](C)C(=O)N1CCC(n2nccc2NC(=O)CCCc2ccccc2)CC1,-2.4%
